# ± gives the standard deviation.
# T1: HaloTag-ATRX ADD domain (163-292)
# T1 chain: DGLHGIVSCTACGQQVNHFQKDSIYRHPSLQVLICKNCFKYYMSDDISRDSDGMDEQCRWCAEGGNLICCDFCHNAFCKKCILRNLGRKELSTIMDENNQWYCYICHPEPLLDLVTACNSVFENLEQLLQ
# B1: H2A 1-13 Sph G R G K Q G G K A R A K (peptide)
# chain: SGRGKQGGKARAK
# B2: H2A 1-13 S G R G Kac Q G G K A R A K (peptide)
# chain: SGRGKQGGKARAK
# B3: H2A 1-13 S G Rme G Kac Q G G K A R A K (peptide)
# chain: SGRGKQGGKARAK
# B4: H2A 1-13 Sph G R G Kac Q G G K A R A K (peptide)
# chain: SGRGKQGGKARAK
# B5: H2A 1-13 S G Rme2a G Kac Q G G K A R A K (peptide)
# chain: SGRGKQGGKARAK
# B6: H2A 1-13 Sph G R G K Q G G Kac A R A K (peptide)
# chain: SGRGKQGGKARAK
# B7: H2A 1-13 S G Rcit G Kac Q G G K A R A K (peptide)
# chain: SGRGKQGGKARAK
# B8: H2A 1-13 Sph G Rme G K Q G G K A R A K (peptide)
# chain: SGRGKQGGKARAK
# B9: H2A 1-13 Sph G Rcit G K Q G G K A R A K (peptide)
# chain: SGRGKQGGKARAK
# B10: H2A 1-13 S G Rcit G K Q G G K A R A K (peptide)
# chain: SGRGKQGGKARAK
# What was measured:
# Assay in all cases: peptide microarray binding signal (635 nm), min-max normalized on array (fraction of array maximum); higher = stronger binding
# Details in all cases: peptide region: H2A 1-13
# [1] = target: T1, HaloTag-ATRX ADD domain (163-292)
# Experimental: (§1)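 Histone 13-mer peptides were synthesized as cellulose conjugates with a C-terminal 20-atom PEG linker and printed in triplicate on nitrocellulose. The sequence given is the unmodified backbone; PTMs (Kme1/2/3, Kac, Sph/Tph, Rme/Rme2a/Rme2s, Rcit) are listed in the label and the 'peptide modifications' condition. Slides were probed at 4 °C for 1 h with biotin-labelled (HQ)5-HaloTag reader fusions (ATRX-ADD, ING2-PHD) then streptavidin-Alexa647, or with rabbit histone antibodies then anti-rabbit Alexa647. The mean 635 nm signal of the triplicate spots was scaled 0-1 between the lowest and highest values on each array.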
# [2] = target: HaloTag-ING2 PHD (mouse Ing2 200-280)
# Experimental: as §1
# [3] = target: anti-H3K4me3 antibody ab8580
# Experimental: as §1
# [4] = target: anti-H3K9me3 antibody ab8898
# Experimental: as §1
# [5] = peptide modifications: H2AS1ph, binder concentration: 1:2,000 dilution
# [6] = peptide modifications: H2AS1ph, binder concentration: 1:10,000 dilution
# [7] = peptide modifications: H2AK5ac, binder concentration: 1:2,000 dilution
# [8] = peptide modifications: H2AK5ac, binder concentration: 1:10,000 dilution
# [9] = peptide modifications: H2AR3me1 H2AK5ac, binder concentration: 1:2,000 dilution
# [10] = peptide modifications: H2AR3me1 H2AK5ac, binder concentration: 1:10,000 dilution
# [11] = peptide modifications: H2AS1ph H2AK5ac, binder concentration: 1:2,000 dilution
# [12] = peptide modifications: H2AS1ph H2AK5ac, binder concentration: 1:10,000 dilution
# [13] = peptide modifications: H2AR3me2a H2AK5ac, binder concentration: 1:2,000 dilution
# [14] = peptide modifications: H2AR3me2a H2AK5ac, binder concentration: 1:10,000 dilution
# [15] = peptide modifications: H2AS1ph H2AK9ac, binder concentration: 1:2,000 dilution
# [16] = peptide modifications: H2AR3cit H2AK5ac, binder concentration: 1:2,000 dilution
# [17] = peptide modifications: H2AR3cit H2AK5ac, binder concentration: 1:10,000 dilution
# [18] = peptide modifications: H2AS1ph H2AR3me1, binder concentration: 1:2,000 dilution
# [19] = peptide modifications: H2AS1ph H2AR3me1, binder concentration: 1:10,000 dilution
# [20] = peptide modifications: H2AS1ph H2AR3cit, binder concentration: 1:2,000 dilution
# [21] = peptide modifications: H2AS1ph H2AR3cit, binder concentration: 1:10,000 dilution
# [22] = peptide modifications: H2AR3cit, binder concentration: 1:2,000 dilution
# [23] = peptide modifications: H2AR3cit, binder concentration: 1:10,000 dilution
binder,measurement,setting,value
B1,peptide microarray binding signal,"[1]; peptide modifications: H2AS1ph, binder concentration: 50 nM",0.00235 ± 3.8e-05
same,peptide microarray binding signal,"[1]; peptide modifications: H2AS1ph, binder concentration: 500 nM",0.00462 ± 0.00011
same,peptide microarray binding signal,"[2]; peptide modifications: H2AS1ph, binder concentration: 10 nM",0.002148 ± 1.2e-05
same,peptide microarray binding signal,"[2]; peptide modifications: H2AS1ph, binder concentration: 100 nM",0.00312 ± 0.00029
same,peptide microarray binding signal,[3]; [5],0.000208 ± 2.2e-06
same,peptide microarray binding signal,[3]; [6],0.000342 ± 3.8e-06
same,peptide microarray binding signal,[4]; [5],0.000166 ± 3.6e-06
same,peptide microarray binding signal,[4]; [6],0.000231 ± 2.6e-06
B2,peptide microarray binding signal,"[1]; peptide modifications: H2AK5ac, binder concentration: 50 nM",0.00288 ± 4.3e-05
same,peptide microarray binding signal,"[1]; peptide modifications: H2AK5ac, binder concentration: 500 nM",0.0061 ± 0.00049
same,peptide microarray binding signal,"[2]; peptide modifications: H2AK5ac, binder concentration: 10 nM",0.00239 ± 2.4e-05
same,peptide microarray binding signal,"[2]; peptide modifications: H2AK5ac, binder concentration: 100 nM",0.005528 ± 4.3e-05
same,peptide microarray binding signal,[3]; [7],0.000378 ± 1e-05
same,peptide microarray binding signal,[3]; [8],0.000399
same,peptide microarray binding signal,[4]; [7],0.000227 ± 4.1e-06
same,peptide microarray binding signal,[4]; [8],0.000577 ± 6.2e-06
B3,peptide microarray binding signal,"[1]; peptide modifications: H2AR3me1 H2AK5ac, binder concentration: 50 nM",0.00467 ± 0.00064
same,peptide microarray binding signal,"[1]; peptide modifications: H2AR3me1 H2AK5ac, binder concentration: 500 nM",0.00424 ± 0.00012
same,peptide microarray binding signal,"[2]; peptide modifications: H2AR3me1 H2AK5ac, binder concentration: 10 nM",0.002507 ± 1.4e-05
same,peptide microarray binding signal,"[2]; peptide modifications: H2AR3me1 H2AK5ac, binder concentration: 100 nM",0.00305 ± 0.00059
same,peptide microarray binding signal,[3]; [9],0.000434 ± 2.9e-05
same,peptide microarray binding signal,[3]; [10],0.000571
same,peptide microarray binding signal,[4]; [9],0.000242 ± 6.7e-06
same,peptide microarray binding signal,[4]; [10],0.000634
B4,peptide microarray binding signal,"[1]; peptide modifications: H2AS1ph H2AK5ac, binder concentration: 50 nM",0.00298 ± 3.8e-05
same,peptide microarray binding signal,"[1]; peptide modifications: H2AS1ph H2AK5ac, binder concentration: 500 nM",0.00752 ± 0.00011
same,peptide microarray binding signal,"[2]; peptide modifications: H2AS1ph H2AK5ac, binder concentration: 10 nM",0.00292 ± 9.7e-05
same,peptide microarray binding signal,"[2]; peptide modifications: H2AS1ph H2AK5ac, binder concentration: 100 nM",0.00276 ± 0.00011
same,peptide microarray binding signal,[3]; [11],0.000264 ± 5.6e-06
same,peptide microarray binding signal,[3]; [12],0.000685 ± 7.2e-06
same,peptide microarray binding signal,[4]; [11],0.000257 ± 2.7e-06
same,peptide microarray binding signal,[4]; [12],0.000577 ± 6.2e-06
B5,peptide microarray binding signal,"[1]; peptide modifications: H2AR3me2a H2AK5ac, binder concentration: 50 nM",0.00354 ± 0.00011
same,peptide microarray binding signal,"[1]; peptide modifications: H2AR3me2a H2AK5ac, binder concentration: 500 nM",0.00657 ± 0.00029
same,peptide microarray binding signal,"[2]; peptide modifications: H2AR3me2a H2AK5ac, binder concentration: 10 nM",0.00352 ± 5e-05
same,peptide microarray binding signal,"[2]; peptide modifications: H2AR3me2a H2AK5ac, binder concentration: 100 nM",0.00454 ± 0.00022
same,peptide microarray binding signal,[3]; [13],0.0005474 ± 5.3e-06
same,peptide microarray binding signal,[3]; [14],0.00137 ± 1.3e-05
same,peptide microarray binding signal,[4]; [13],0.000468 ± 9e-06
same,peptide microarray binding signal,[4]; [14],0.00104 ± 1.1e-05
B6,peptide microarray binding signal,"[1]; peptide modifications: H2AS1ph H2AK9ac, binder concentration: 500 nM",0.005476 ± 3.5e-05
same,peptide microarray binding signal,"[2]; peptide modifications: H2AS1ph H2AK9ac, binder concentration: 100 nM",0.00354 ± 0.00045
same,peptide microarray binding signal,[3]; [15],0.000208 ± 2.2e-06
same,peptide microarray binding signal,[4]; [15],0.000121 ± 1.3e-06
B7,peptide microarray binding signal,"[1]; peptide modifications: H2AR3cit H2AK5ac, binder concentration: 50 nM",0.00389 ± 0.00015
same,peptide microarray binding signal,"[1]; peptide modifications: H2AR3cit H2AK5ac, binder concentration: 500 nM",0.00481 ± 0.00026
same,peptide microarray binding signal,"[2]; peptide modifications: H2AR3cit H2AK5ac, binder concentration: 10 nM",0.00519 ± 0.00013
same,peptide microarray binding signal,"[2]; peptide modifications: H2AR3cit H2AK5ac, binder concentration: 100 nM",0.00567 ± 0.00026
same,peptide microarray binding signal,[3]; [16],0.001 ± 3.7e-05
same,peptide microarray binding signal,[3]; [17],0.0016
same,peptide microarray binding signal,[4]; [16],0.000634 ± 9.9e-06
same,peptide microarray binding signal,[4]; [17],0.0015 ± 4.4e-05
B8,peptide microarray binding signal,"[1]; peptide modifications: H2AS1ph H2AR3me1, binder concentration: 50 nM",0.0036 ± 0.00033
same,peptide microarray binding signal,"[1]; peptide modifications: H2AS1ph H2AR3me1, binder concentration: 500 nM",0.00495 ± 6.5e-05
same,peptide microarray binding signal,"[2]; peptide modifications: H2AS1ph H2AR3me1, binder concentration: 10 nM",0.00346 ± 0.00011
same,peptide microarray binding signal,"[2]; peptide modifications: H2AS1ph H2AR3me1, binder concentration: 100 nM",0.00446 ± 0.00061
same,peptide microarray binding signal,[3]; [18],0.000566 ± 1.9e-05
same,peptide microarray binding signal,[3]; [19],0.000799 ± 8.3e-06
same,peptide microarray binding signal,[4]; [18],0.000287 ± 2.9e-06
same,peptide microarray binding signal,[4]; [19],0.000807 ± 1.5e-05
B9,peptide microarray binding signal,"[1]; peptide modifications: H2AS1ph H2AR3cit, binder concentration: 50 nM",0.00392 ± 8.1e-05
same,peptide microarray binding signal,"[1]; peptide modifications: H2AS1ph H2AR3cit, binder concentration: 500 nM",0.00486 ± 5.6e-05
same,peptide microarray binding signal,"[2]; peptide modifications: H2AS1ph H2AR3cit, binder concentration: 10 nM",0.00167 ± 3e-05
same,peptide microarray binding signal,"[2]; peptide modifications: H2AS1ph H2AR3cit, binder concentration: 100 nM",0.00283 ± 0.0002
same,peptide microarray binding signal,[3]; [20],0.000472 ± 2.6e-05
same,peptide microarray binding signal,[3]; [21],0.000514 ± 1.1e-05
same,peptide microarray binding signal,[4]; [20],0.000272 ± 4.9e-06
same,peptide microarray binding signal,[4]; [21],0.000692 ± 7.3e-06
B10,peptide microarray binding signal,"[1]; peptide modifications: H2AR3cit, binder concentration: 50 nM",0.00257 ± 6.9e-05
same,peptide microarray binding signal,"[1]; peptide modifications: H2AR3cit, binder concentration: 500 nM",0.00614 ± 6.4e-05
same,peptide microarray binding signal,"[2]; peptide modifications: H2AR3cit, binder concentration: 10 nM",0.00137 ± 3.3e-05
same,peptide microarray binding signal,"[2]; peptide modifications: H2AR3cit, binder concentration: 100 nM",0.00262 ± 0.0002
same,peptide microarray binding signal,[3]; [22],0.000245 ± 2.6e-06
same,peptide microarray binding signal,[3]; [23],0.000514 ± 5.5e-06
same,peptide microarray binding signal,[4]; [22],0.000181
same,peptide microarray binding signal,[4]; [23],0.000404 ± 4.4e-06

# Source: the supplement of paper PMC4022240
